Active and inactive are the calls of the source.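 The calls were made as follows, unless noted: active = mean inhibition over 43.08%, the solvent-only control mean plus 3 SD; inactive = the rest.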
Target: Nuclear receptor coactivator 3 (Homo sapiens) (UniProt Q9Y6Q9)
Experiment: NCOA3 GAL4-fusion reporter inhibition – cell-based, luminescence, quadruplicate, confirmation (AID 588792);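 also: 0% = DMSO treated cells and 100% = gossypol at 36 µM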
Conditions: HEK293 GAL4-SRC3 luciferase reporter, at 3.6 µM, stronger effect = higher value

Sequence of Nuclear receptor coactivator 3 (Homo sapiens) (Q9Y6Q9 whole entry, looked up, the tested form may be a part): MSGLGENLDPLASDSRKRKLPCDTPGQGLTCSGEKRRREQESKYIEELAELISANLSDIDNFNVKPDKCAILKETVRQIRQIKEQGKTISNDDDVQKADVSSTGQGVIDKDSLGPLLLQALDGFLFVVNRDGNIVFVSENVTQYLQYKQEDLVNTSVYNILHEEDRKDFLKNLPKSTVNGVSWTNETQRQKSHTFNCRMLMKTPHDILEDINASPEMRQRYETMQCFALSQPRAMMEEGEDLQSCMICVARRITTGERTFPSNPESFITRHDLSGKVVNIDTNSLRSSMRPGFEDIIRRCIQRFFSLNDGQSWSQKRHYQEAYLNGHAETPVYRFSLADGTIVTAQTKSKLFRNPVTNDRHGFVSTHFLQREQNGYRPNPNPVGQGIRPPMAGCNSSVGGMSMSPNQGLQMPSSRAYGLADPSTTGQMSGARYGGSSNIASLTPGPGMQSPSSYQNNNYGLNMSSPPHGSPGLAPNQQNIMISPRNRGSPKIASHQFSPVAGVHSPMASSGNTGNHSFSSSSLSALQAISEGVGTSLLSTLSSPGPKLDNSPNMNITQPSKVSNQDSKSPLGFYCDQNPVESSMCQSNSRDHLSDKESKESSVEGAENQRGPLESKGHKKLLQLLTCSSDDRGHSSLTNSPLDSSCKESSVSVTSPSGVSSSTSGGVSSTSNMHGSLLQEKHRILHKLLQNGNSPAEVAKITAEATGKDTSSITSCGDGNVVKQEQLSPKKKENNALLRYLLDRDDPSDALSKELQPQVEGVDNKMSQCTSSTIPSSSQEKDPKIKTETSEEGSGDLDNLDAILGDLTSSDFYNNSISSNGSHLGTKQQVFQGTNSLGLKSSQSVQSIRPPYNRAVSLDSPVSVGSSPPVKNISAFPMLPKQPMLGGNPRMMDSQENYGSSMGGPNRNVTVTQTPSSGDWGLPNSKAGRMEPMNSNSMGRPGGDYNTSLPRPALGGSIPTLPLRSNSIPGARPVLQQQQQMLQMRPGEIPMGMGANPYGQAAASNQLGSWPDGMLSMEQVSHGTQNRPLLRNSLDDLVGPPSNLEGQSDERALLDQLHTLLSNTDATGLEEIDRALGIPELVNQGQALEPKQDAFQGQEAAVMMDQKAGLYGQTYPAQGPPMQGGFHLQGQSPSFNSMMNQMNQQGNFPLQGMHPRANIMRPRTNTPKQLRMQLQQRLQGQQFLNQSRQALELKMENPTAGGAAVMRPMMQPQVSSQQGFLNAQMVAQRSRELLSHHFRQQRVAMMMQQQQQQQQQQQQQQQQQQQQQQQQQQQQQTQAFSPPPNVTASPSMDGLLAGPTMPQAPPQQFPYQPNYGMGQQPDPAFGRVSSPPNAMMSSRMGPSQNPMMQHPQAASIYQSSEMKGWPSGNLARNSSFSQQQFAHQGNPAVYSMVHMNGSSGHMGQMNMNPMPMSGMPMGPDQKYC

Row | SMILES | inhibition
1 | Cc1cc(C)nc(SCC(=O)Nc2ccnc3ccccc23)n1 | 12.2% (inactive)
2 | CC(C)(C)NC(=O)CSc1nc2ccc(NC(=O)CSc3nnnn3Cc3ccccc3)cc2s1 | 0.03% (inactive)
3 | CCCCCCCCCCCCCCCCCCNc1ccn(C2OC(COP(=O)(O)OCC3OC(n4cc(F)c(=O)[nH]c4=O)CC3O)C(O)C2O)c(=O)n1 (stereo not given) | 52.3% (active)
4 | OCCNc1ncnc2ccc(Br)cc12 | 21.8% (inactive)
5 | O=C(N/N=C/c1ccc(O)cc1O)/C(=C/c1ccccc1)CCO | 22.1% (inactive)
6 | CCCNC(=O)c1nnsc1S(=O)(=O)c1ccc(Cl)cc1 | 55.7% (active)
7 | CCCCC(=O)NC(c1cccs1)c1cc(Cl)c2cccnc2c1O (stereo not given) | 44.5% (active)
8 | O=C(N/N=C/c1cc(Cl)ccc1O)c1ccc(Br)cc1 | 55.7% (active)
9 | CCn1ccnc1CN(C)Cc1cn[nH]c1-c1ccc(OC)c(F)c1 | 36.8% (inactive)
10 | Cc1cc(CNC(=O)c2cccc([N+](=O)[O-])c2C)c2ccccc2n1 | 13.9% (inactive)
11 | CC(C)(C)OC(=O)NCCCC[C@H](NC(=O)c1nc[nH]c1C(=O)N[C@@H](CCCCNC(=O)OC(C)(C)C)C(=O)OC(C)(C)C)C(=O)OC(C)(C)C | -4.98% (inactive)
12 | CCOC(=O)C(=Cc1cc(=O)c(OC)co1)C(=O)OCC | 48.6% (active)
13 | O=c1[nH]c(=O)n([C@H]2C[C@H](O)[C@@H](CO)O2)cc1F | 60.6% (active)
14 | COc1cc2oc(=O)cc(-c3ccc(-c4ccc(CO)cc4)cc3)c2c(OC)c1OC | 45.9% (active)
15 | CCCCC(=O)OCC(=O)C1(O)Cc2c(O)c3c(c(O)c2C(OC2CC(NC(=O)C(F)(F)F)C(O)C(C)O2)C1)C(=O)c1c(OC)cccc1C3=O (stereo not given) | 26% (inactive)
16 | CC(C)(C)C(=O)NC(=S)NNC(=O)c1sc2ccccc2c1Cl | 10.1% (inactive)
17 | COC(=O)c1ccc2nc(Nc3nc4ccc(F)cc4s3)sc2c1 | 21.2% (inactive)
18 | NC(=O)c1cc(Sc2ccccc2)nc2ccccc12 | 38% (inactive)
19 | NC(=O)N=Nc1c2[nH]c3ccccc3nc-2c2ccccc12 | -8.03% (inactive)
20 | CC(=O)N1c2ccc(S(=O)(=O)NCC3CCC(C(=O)Nc4cccc(C)n4)CC3)cc2CC1C (stereo not given) | -3.79% (inactive)

Row | SMILES | inhibition
21 | COc1ccc(CNc2nn3c(-c4cccc(C(=O)N(C)C)c4)cnc3s2)cc1 | 50.3% (active)
22 | CN(Cc1c(C(=O)N/N=C/c2ccccc2O)nnn1-c1nonc1N)C1CCCCC1 | 66.8% (active)
23 | CCc1ccc2[nH]c3nc(N/N=C/c4cccc(O)c4)nnc3c2c1 | 37.2% (inactive)
24 | CCN(CC)CCNc1ccc(C)c2sc3ccc(O)cc3c(=O)c12 | 41.5% (inactive)
25 | COc1cccc(/C=N/NC(=O)c2cc3c(OC)cccc3[nH]2)c1O | 28.5% (inactive)
26 | Cc1cc(/C=C2\Cc3ccccc3C2=O)c(C)n1-c1ccccc1 | 53.5% (active)
27 | O=C(NN=C(c1ccccc1)c1ccccn1)c1ccccc1 | 44.2% (active)
28 | O=C(COc1ccccc1O)NNc1ccccc1 | 11.6% (inactive)
29 | O=C(CCc1ccccc1)NC(c1cccs1)c1cc(Cl)c2cccnc2c1O (stereo not given) | 55.5% (active)
30 | COc1cc(C(=O)N/N=C(\c2ccccc2)c2ccccn2)cc(OC)c1OC | 32.9% (inactive)
31 | CCN1CCN(c2ccc(Nc3ccnc4ccccc34)cc2)CC1 | 43.5% (active)
32 | COC(=O)c1cc2c(n1S(=O)(=O)c1ccc(C)cc1)C(=O)C(=O)c1[nH]cc(C(=O)OCc3ccccc3)c1-2 | 96.9% (active)
33 | COc1cc(-c2cc3nc4ccccc4n3c(N)c2C#N)cc(OC)c1OC | 14.5% (inactive)
34 | COc1ccc(O)c(/C=N/NC(=O)c2c(C)nnn2-c2nonc2N)c1 | 25.4% (inactive)
35 | CC(C)c1ccc(-c2csc3ncnc(N4CCN(C)CC4)c23)cc1 | 42.1% (inactive)
36 | Cc1cc(C)c2nc3nc(C)c(C)cc3c(N)c2c1 | 13.7% (inactive)
37 | O=C(Nc1ccc(N2CCN(C(=O)c3ccccc3F)CC2)cc1)c1cncc(Br)c1 | 64.7% (active)
38 | COc1ccc(-c2nsc3c(N4CCCCC4)ncnc23)cc1 | 32.4% (inactive)
39 | Cc1cccc(/C=N/Nc2ccc3ccccc3n2)c1 | 16.1% (inactive)
40 | CC(=O)NC(c1ccc(C)cc1)c1cc(Cl)c2cccnc2c1O (stereo not given) | 26.4% (inactive)

Test system: transactivating tegument protein VP16 (Human herpesvirus 1), Gal4-VP16 luciferase reporter
Experiment: repression of VP16-driven luciferase reporter – cell-based, luminescence, high throughput, counter-screen for SRC3 inhibitor project (AID 588794; in the data active = inhibition above about 30%)
Conditions: mammalian cells, at 3.6 µM, stronger effect = higher value

Row | SMILES | inhibition
41 | Cc1cc(C)nc(SCC(=O)Nc2ccnc3ccccc23)n1 | 36.5% (active)
42 | CC(C)(C)NC(=O)CSc1nc2ccc(NC(=O)CSc3nnnn3Cc3ccccc3)cc2s1 | 28.7% (inactive)
43 | CCCCCCCCCCCCCCCCCCNc1ccn(C2OC(COP(=O)(O)OCC3OC(n4cc(F)c(=O)[nH]c4=O)CC3O)C(O)C2O)c(=O)n1 (stereo not given) | 38.7% (active)
44 | OCCNc1ncnc2ccc(Br)cc12 | 30.6% (active)
45 | O=C(N/N=C/c1ccc(O)cc1O)/C(=C/c1ccccc1)CCO | 20.7% (inactive)
46 | CCCNC(=O)c1nnsc1S(=O)(=O)c1ccc(Cl)cc1 | 6.39% (inactive)
47 | CCCCC(=O)NC(c1cccs1)c1cc(Cl)c2cccnc2c1O (stereo not given) | 40.6% (active)
48 | O=C(N/N=C/c1cc(Cl)ccc1O)c1ccc(Br)cc1 | 40.1% (active)
49 | CCn1ccnc1CN(C)Cc1cn[nH]c1-c1ccc(OC)c(F)c1 | 26.1% (inactive)
50 | Cc1cc(CNC(=O)c2cccc([N+](=O)[O-])c2C)c2ccccc2n1 | 41.2% (active)
51 | CC(C)(C)OC(=O)NCCCC[C@H](NC(=O)c1nc[nH]c1C(=O)N[C@@H](CCCCNC(=O)OC(C)(C)C)C(=O)OC(C)(C)C)C(=O)OC(C)(C)C | -9.56% (inactive)
52 | CCOC(=O)C(=Cc1cc(=O)c(OC)co1)C(=O)OCC | 52.1% (active)
53 | O=c1[nH]c(=O)n([C@H]2C[C@H](O)[C@@H](CO)O2)cc1F | 31% (active)
54 | COc1cc2oc(=O)cc(-c3ccc(-c4ccc(CO)cc4)cc3)c2c(OC)c1OC | 28.3% (inactive)
55 | CCCCC(=O)OCC(=O)C1(O)Cc2c(O)c3c(c(O)c2C(OC2CC(NC(=O)C(F)(F)F)C(O)C(C)O2)C1)C(=O)c1c(OC)cccc1C3=O (stereo not given) | 10.2% (inactive)
56 | CC(C)(C)C(=O)NC(=S)NNC(=O)c1sc2ccccc2c1Cl | 3.67% (inactive)
57 | COC(=O)c1ccc2nc(Nc3nc4ccc(F)cc4s3)sc2c1 | 3.83% (inactive)
58 | NC(=O)c1cc(Sc2ccccc2)nc2ccccc12 | 16.6% (inactive)
59 | NC(=O)N=Nc1c2[nH]c3ccccc3nc-2c2ccccc12 | 45% (active)
60 | CC(=O)N1c2ccc(S(=O)(=O)NCC3CCC(C(=O)Nc4cccc(C)n4)CC3)cc2CC1C (stereo not given) | 27.4% (inactive)

Row | SMILES | inhibition
61 | COc1ccc(CNc2nn3c(-c4cccc(C(=O)N(C)C)c4)cnc3s2)cc1 | 30.7% (active)
62 | CN(Cc1c(C(=O)N/N=C/c2ccccc2O)nnn1-c1nonc1N)C1CCCCC1 | 46.5% (active)
63 | CCc1ccc2[nH]c3nc(N/N=C/c4cccc(O)c4)nnc3c2c1 | 64.4% (active)
64 | CCN(CC)CCNc1ccc(C)c2sc3ccc(O)cc3c(=O)c12 | 34.1% (active)
65 | COc1cccc(/C=N/NC(=O)c2cc3c(OC)cccc3[nH]2)c1O | 29% (inactive)
66 | Cc1cc(/C=C2\Cc3ccccc3C2=O)c(C)n1-c1ccccc1 | 18.6% (inactive)
67 | O=C(NN=C(c1ccccc1)c1ccccn1)c1ccccc1 | 42.1% (active)
68 | O=C(COc1ccccc1O)NNc1ccccc1 | 24% (inactive)
69 | O=C(CCc1ccccc1)NC(c1cccs1)c1cc(Cl)c2cccnc2c1O (stereo not given) | 42% (active)
70 | COc1cc(C(=O)N/N=C(\c2ccccc2)c2ccccn2)cc(OC)c1OC | 23.2% (inactive)
71 | CCN1CCN(c2ccc(Nc3ccnc4ccccc34)cc2)CC1 | 32.1% (active)
72 | COC(=O)c1cc2c(n1S(=O)(=O)c1ccc(C)cc1)C(=O)C(=O)c1[nH]cc(C(=O)OCc3ccccc3)c1-2 | 93.6% (active)
73 | COc1cc(-c2cc3nc4ccccc4n3c(N)c2C#N)cc(OC)c1OC | -16.8% (inactive)
74 | COc1ccc(O)c(/C=N/NC(=O)c2c(C)nnn2-c2nonc2N)c1 | 19.7% (inactive)
75 | CC(C)c1ccc(-c2csc3ncnc(N4CCN(C)CC4)c23)cc1 | 35.5% (active)
76 | Cc1cc(C)c2nc3nc(C)c(C)cc3c(N)c2c1 | 49.7% (active)
77 | O=C(Nc1ccc(N2CCN(C(=O)c3ccccc3F)CC2)cc1)c1cncc(Br)c1 | 37.8% (active)
78 | COc1ccc(-c2nsc3c(N4CCCCC4)ncnc23)cc1 | 20.4% (inactive)
79 | Cc1cccc(/C=N/Nc2ccc3ccccc3n2)c1 | -21.2% (inactive)
80 | CC(=O)NC(c1ccc(C)cc1)c1cc(Cl)c2cccnc2c1O (stereo not given) | 22.3% (inactive)
